# Measured values from the OligoGym collection.
# Target: ALAD
# Experiment: pooled miR-30 sensor sort-seq; sequence = guide strand
# Details: shRNA
# Also: reference of the scale not given here.
row,Sequence,sensor-assay potency score (higher = more potent)
1,AAGCTGGGCTTGACTTAGCTGC,-1.16
2,TGGATTGCCTCAATAGCTGGGG,-0.361
3,TCGTCCTTGGGAACTCTGCTGG,-1.05
4,TATGTCATCAGGAACATCCGTG,0.268
5,TAGGTGATGATGATGTCAGCAC,0.277
6,TGATAGGCTGTATGTCATCAGG,-1.65
7,TAGTGGGTGGAAGTAGCCGCTG,-1.31
8,TTTAAAGTTCTAGTTCTTGGGC,-0.0518
9,TTGACTTAGCTGCATCCCGGAA,-1.25
10,ACATCCGTGACAAAGATGGGGT,0.0537
11,ATGTCAGCACCTGCTCTGCGGA,-1.76
12,TCCTTGGGAACTCTGCTGGGGA,-1.34
13,ATGTCATCAGGAACATCCGTGA,-0.798

# Target: ALDH1A1
# Experiment: as above
# Details: shRNA
row,Sequence,sensor-assay potency score (higher = more potent)
1,TGTCTTTGGTAAACACTCCTGC,0.136
2,TTATCTCCTTCTTCTACCTGGC,-0.0648
3,TTAGCTATTGAAGAGCTTCTCT,0.445
4,ATATTGTTCCTTGTCAATCTGA,0.00946
5,TAATTCTTTCAGAAGAAGCTAC,-0.0936
6,AAATTCAACAGCATTGTCCAAG,-0.656
7,AATACTAATATGATTTAGCTTA,-0.152
8,TTAAAATCTACTATATTAGTGA,0.534
9,TAGCGCAATGTTTTGATGCAGC,-0.601
10,TAGCAATTCACCCACACTGTTC,-1.07
11,TATTGTTCCTTGTCAATCTGAG,0.207
12,TGTAACATTAGAGAACACTGTG,0.545
13,TTAGAGAACACTGTGGGCTGGA,0.618
14,TACTTTGTCTATATCCATGTGA,0.349
15,TATATTAGTGACTGTAAGGAGA,-0.658
16,TGATTTGCTGCACTGGTCCAAA,-0.586
17,TTAAAGACAGGAAATTTCTTGC,-0.236
